The values below come from PubChem BioAssay (NCI).

This is part of a sample that, as a whole, favours compounds with a hit. Of some 83,000 tested, about 20% had one in any assay.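 Values shown are percent growth following 48 h exposure of cells in 96-well plates to a single concentration of compound; below 10 was considered active.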 Activity calls are given as the source filed them.

One experiment has as its system A549/ATCC NSCLC. Briefly: NCI-60 one-dose screen, 48 h (100 = growth as untreated, 0 = no growth, -100 = all killed). The note with it: 10 µM unless noted.
With `COc1cc2cc(Oc3ccc(NC(=O)Nc4ccc(Cl)c(C(F)(F)F)c4)cc3)c(C)nc2cc1OCCN1CCOCC1`, the growth is 12.7% (inactive).

Turning to `CCOC(=O)C1=C(N)Oc2c(sc3c(C)cccc23)C1c1ccc(F)cc1` (stereo not given), the growth is 20.1% (inactive).

For the molecule `NCCCNc1nc2ccccc2c2c(=O)c3cccc(F)c3sc12`, the growth is 24% (inactive).

`CCc1ccc(Oc2c(-c3ccc(OCc4ccc(Cl)cc4)cc3O)n[nH]c2C(F)(F)F)cc1`: the growth is 33.5% (inactive).

Take `COc1ccc2sc3c(NCCCNCCO)nc4ccccc4c3c(=O)c2c1`: the growth was 62.6% (inactive).

On to `COc1nc2ccccc2cc1-c1nc2c(cnn2-c2ccc(Br)cc2)c(=O)[nH]1`, for which the growth was 39.9% (inactive).

As to `Cc1oc2nc[nH]c(=O)c2c1C(=O)/C=C/c1ccc(Br)cc1`, the growth is 9.19% (active).

The next experiment deals with 786-0 renal. The experiment is described as above. The following applies: 10 µM unless noted.
`COc1ccc(/C=N/Nc2cc(=O)[nH]c3ccc(Cl)cc23)cc1`: the growth was 62.1% (inactive).

Turning to `CCCCCCN(CCCCCC)c1ccc(/C=C2/SC(=O)NC2=O)c(C)c1`, the growth is 77.6% (inactive).

Take `CC(=O)Oc1ccccc1C(=O)N=C1[Se]CCCN1C(=O)c1ccccc1OC(C)=O`: the growth is 95.9% (inactive).

As to `CC(C)OC(=O)Nc1ccc(-c2nc(-c3cccc(OCCN4CCOCC4)c3)c(-c3ccnc(Br)c3)[nH]2)cc1`, the growth was -33% (active).

On to `Cc1cc2nc3ccc(N=Nc4ccc(N(C)C)cc4)cc3n(-c3ccccc3)c-2cc1=N`, for which the growth is -61.9% (active).

As for `CCCCn1c(-c2ccc(-c3nc(-c4ccc(Cl)cc4)no3)cc2)nc(-c2ccccc2)c1-c1ccccc1`, the growth is 82% (inactive).

As to `Oc1c(I)cc(I)cc1CNCCCN(Cc1ccccn1)Cc1ccccn1`, the growth was -95.4% (active).

Consider `C/C(=N/NC(N)=S)c1sc(Nc2cccc(Cl)c2)nc1C`, for which the growth is 84.3% (inactive).

As for `Cc1nn(-c2ccccc2)c2c1N=c1s/c(=C\c3ccc(C(F)(F)F)cc3)c(=O)n1CN2`, the growth is 73.2% (inactive).

In the case of `O=C(O)CCC(=O)Nc1nnc(-c2ccccc2)s1`, the growth was 92.9% (inactive).

With `Oc1ccc(Cl)cc1Cc1cc(Cl)cc(Cl)c1O`, the growth was 59.5% (inactive).

Take `O=c1c2cccc(Cl)c2sc2c(NCCCNCCO)nc3ccccc3c12`: the growth is 45.6% (inactive).

As to `COc1cc(C2CC(c3cccc(Br)c3)=NN2C(C)=O)cc(OC)c1OC` (stereo not given), the growth is 40.7% (inactive).

As to `COc1ccc(-c2nc(NN)c3c(C)nn(-c4ccc(F)cc4)c3n2)cc1`, the growth was 38.6% (inactive).

Turning to `CCOC(=O)NCCc1ccccc1`, the growth was 112% (inactive).

Consider `COc1ccccc1/C=C1\Oc2cc(OCCN3CCC(Cc4ccccc4)CC3)ccc2C1=O`, for which the growth was 80% (inactive).

In the case of `O=C(COc1ccc(/C=C2\Cc3ccc(Cl)cc3C2=O)cc1)Nc1nc2ccccc2s1`, the growth was 103% (inactive).

As to `CCc1cccc2c3c(sc12)C(c1ccc(F)cc1)C(C#N)=C(N)O3` (stereo not given), the growth is 30% (inactive).

As to `Cc1ccc(C(=O)N/N=C/c2cccc([N+](=O)[O-])c2)cn1`, the growth was 31.4% (inactive).

Regarding `CCOC(=O)C1=C(N)Oc2c(sc3c(C)cccc23)C1c1ccc(Cl)cc1` (stereo not given), the growth is 35.7% (inactive).

For the molecule `COc1ccc(-n2c(N)c(-c3nc4ccccc4[nH]3)cc(C#N)c2=O)cc1`, the growth was 92.5% (inactive).

In the case of `Cc1cc2nc3cc(C)c(N)cc3[n+](-c3ccccc3)c2cc1N`, the growth was 58.6% (inactive).

`COc1c(N2CC3CCCN(C(C)=O)C3C2)c(F)cc2c(=O)c(C(=O)N[C@H]3C(O)[C@@H](O)C(CO)O[C@H]3O)cn(C3CC3)c12` (stereo not given in full): the growth was 101% (inactive).

Take `COc1ccc(C2CC(c3ccc(Nc4nc(Nc5ccc(F)cc5)nc(Nc5ccc(Cl)cc5)n4)cc3)=NN2C(C)=O)cc1` (stereo not given): the growth was 98.9% (inactive).

For the molecule `O=c1[nH][n+](-c2ccc(Br)cc2)no1`, the growth was 59% (inactive).

For `O=C(CSc1nccc(Nc2ccc(S(=O)(=O)Nc3nccs3)cc2)n1)c1ccc(C(F)(F)F)cc1`, the growth is 99.7% (inactive).

Turning to `COc1cc(C2CC(c3ccc(N(C)C)cc3)=NN2C(C)=O)cc(OC)c1OC` (stereo not given), the growth is 24.1% (inactive).

For the molecule `COc1ccc2c(c1)c(-c1ccc(-c3cn(C)c4ccc(OC)cc34)o1)cn2C`, the growth was 83.2% (inactive).

As to `COc1ccc(CN2c3ccccc3CCc3ccccc32)cc1F`, the growth is 33.9% (inactive).

On to `CC(=O)N1N=C(c2ccc(Nc3nc(Nc4ccc(F)cc4)nc(Nc4ccc(Cl)cc4)n3)cc2)CC1c1ccc(Cl)cc1` (stereo not given), for which the growth is 98.2% (inactive).

Regarding `COc1ccc(OC)c(/C=C/c2nnc(Nc3ccccc3)o2)c1`, the growth is 87.4% (inactive).

`COc1cc2cc(Oc3ccc(NC(=O)Nc4ccc(Cl)c(C(F)(F)F)c4)cc3)c(C)nc2cc1OCCN1CCOCC1`: the growth is 29.2% (inactive).

With `CCOC(=O)C1=C(N)Oc2c(sc3c(C)cccc23)C1c1ccc(F)cc1` (stereo not given), the growth was 33.4% (inactive).

`NCCCNc1nc2ccccc2c2c(=O)c3cccc(F)c3sc12`: the growth is 52.6% (inactive).

Take `CCc1ccc(Oc2c(-c3ccc(OCc4ccc(Cl)cc4)cc3O)n[nH]c2C(F)(F)F)cc1`: the growth was 64.4% (inactive).

For `COc1ccc2sc3c(NCCCNCCO)nc4ccccc4c3c(=O)c2c1`, the growth is 63% (inactive).

`COc1nc2ccccc2cc1-c1nc2c(cnn2-c2ccc(Br)cc2)c(=O)[nH]1`: the growth was 15.5% (inactive).

`Cc1oc2nc[nH]c(=O)c2c1C(=O)/C=C/c1ccc(Br)cc1`: the growth was 11.5% (inactive).
